The record followed here is PubChem BioAssay (EPA / NIEHS).

Values joined by “and” are separate entries in the source; they are usually repeats but may differ in a detail not shown here. Equal values may be shown once. Inconclusive results are not listed. Some compounds were tested as several samples or in several runs, with calls that do not always agree. Active and inactive are the calls of the source. The calls were made as follows: active = hit-call score of the fitted dose curve at least 0.9, where 1 is the maximum; inconclusive = response in the unintended direction; inactive = score below 0.9.

Sequence of Cellular tumor antigen p53 (Homo sapiens) (P04637 whole entry, looked up, the tested form may be a part): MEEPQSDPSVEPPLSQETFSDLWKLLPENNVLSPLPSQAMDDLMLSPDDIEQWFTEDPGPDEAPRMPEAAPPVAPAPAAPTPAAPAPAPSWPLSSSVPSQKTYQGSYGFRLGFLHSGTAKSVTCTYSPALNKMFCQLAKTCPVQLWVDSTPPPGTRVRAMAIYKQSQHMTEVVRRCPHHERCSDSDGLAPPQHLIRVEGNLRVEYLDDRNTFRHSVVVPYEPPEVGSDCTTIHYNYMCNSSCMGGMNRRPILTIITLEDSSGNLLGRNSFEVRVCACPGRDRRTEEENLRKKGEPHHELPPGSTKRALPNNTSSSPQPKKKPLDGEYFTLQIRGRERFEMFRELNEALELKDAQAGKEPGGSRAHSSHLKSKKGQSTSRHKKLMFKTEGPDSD

The assay concerns the target Cellular tumor antigen p53 (Homo sapiens) (UniProt P04637). The experiment in a line: TOX21_p53_BLA_p3_ratio: Tox21 HCT-116 p53 Agonism Beta-lactamase Assay, Ratio, Phase 3 (AID 2283596). The source says: TOX21_p53_BLA_p3 is a cell-based, single-readout assay that uses HCT116, a human intestinal cell line, […] in a 1536-well plate.TOX21_p53_BLA_p3_ratio is an assay readout measuring reporter gene via receptor activity and designed using inducible reporter (beta lactamase induction) detected with GAL4 b-lactamase reporter gene. The signal is derived from the ratio of cleaved (ch2) to uncleaved (ch1) reporter gene substrate used as the measure of target activity.Data from the assay component TOX21_p53_BLA_p3_ratio was analyzed into 1 assay endpoint. This assay endpoint, TOX21_p53_BLA_p3_ratio, was analyzed in the positive analysis fitting direction relative to DMSO as the negative control and baseline of activity. Using a type of inducible reporter, gain-of-signal activity can be used to understand changes in the reporter gene as they relate to the gene TP53. Furthermore, this assay endpoint can be referred to as a primary readout, because this assay has produced multiple assay endpoints where this ratio serves a reporter gene function to understand target activity. To generalize the intended target to other relatable targets, this assay endpoint is annotated to the DNA binding intended target family, where the subfamily is tumor suppressor.
Thawing Method: Place 14 mL of pre-warmed thaw medium into a 15 mL of conical tub. Remove the vial of cells to be thawed from liquid nitrogen and thaw rapidly by placing at 37C in a water bath with gentle agitation for 1-2 minutes. Decontaminate the vial by wiping with 70% ethanol before opening in a biological safety cabinet. Transfer the vial contents drop-wise into 14 mL of thaw medium in a sterile 15-mL conical tub. Centrifuge cells at 900 rpm for 4 minutes and resuspend in thaw medium. Transfer contents to the T75 tissue culture flask containing Thaw Medium and place flask in a humidified 37C/5% CO2 incubator. Switch to growth medium at first passage.Propagation Method: Aspirate medium, rinse once in DPBS, add 0.25% Trypsin/EDTA and swirl to coat the cell evenly. Add an equal volume of Growth Medium to inactivate Trypsin after 2-3 minutes incubation at 37C. Centrifuge cells at 900 rpm for 4 minutes and resuspend in growth medium. Cell should be passage or fed at least twice a week.Assay Protocol: Harvest cells from culture in growth medium and resuspend in assay medium. 2.2 Dispense 4000 cells/5 uL/well into 1536-well black/clear bottom plates using a Multidrop dispenser. After the cells were incubated at 37C for 5 hours, 23 nL of compounds dissolved in DMSO were transferred to the assay plate by a PinTool resulting in a 217-fold dilution. Incubate the plates for 16 hours at 37C, 5% CO2. Add 1 uL of 6X LiveBLAzer FRET B/G (CCF4-AM) Substrate Mixture to each well using a BioRAPTR dispenser and incubate the plates at room temperature for 2 hours. Measure fluorescence intensity at 460 and 530 nm emission and 405 nm excitation by an Envision detector. Data is expressed as the ratio of 460nm/530nm emissions. Add 4 uL of Cell-titer Glo to each well using BioRAPTR and incubate the plates at room temperature for 2 hours. Measure fluorescence intensity by a VewLux plate reader.
Regarding `COc1ccc(C=O)cc1OC`, the outcome was inactive. Regarding `CCC[CH2][Sn]([CH2]CCC)([CH2]CCC)[O]C(=O)c1ccccc1`, the AC50 was 24.4 µM (active). As to `c1ccc(N=NNc2ccccc2)cc1`, the outcome was inactive. As for `O=[N+]([O-])c1ccc(O)c([N+](=O)[O-])c1`, the outcome was inactive and the AC50 is 78.5 µM (active). Regarding `NC(=O)CF`, the result was inactive. On the same count and under the same terms, the same measure for `CC(C)c1ccc(CO)cc1`: “inactive”; for `Oc1ccc(-c2ccccc2)cc1`: “inactive”.

With `O=C(O)C(Cl)(Cl)Cl`, the result was inactive. For `CCC[CH2][Sn]([Cl])([Cl])[Cl]`, the outcome was inactive.

With `C[C@H]1CCCC(=O)CCC/C=C/c2cc(O)cc(O)c2C(=O)O1`, the AC50 was 12.3 µM (active) and 15.8 µM (active).

For `COP(=O)(OC)OC`, the outcome was inactive.

Consider `CC(C)(c1ccc(OCC2CO2)cc1)c1ccc(OCC2CO2)cc1` (stereo not given), for which the AC50 is 84.2 µM (active) and 80.6 µM (active). For the molecule `CCOP(=S)(OCC)Oc1nc(Cl)c(Cl)cc1Cl`, the outcome was inactive. On the same count and under the same terms, the same measure for `CNC(=O)O/N=C/C(C)(C)S(C)=O` (stereo not given): “inactive”. For the molecule `CC(C#N)CCC#N` (stereo not given), the result was inactive. The same measure, in the same setting: for `C=C(C)C#N` the value was “inactive”; for `C=CC#N`, “inactive”. Regarding `Nc1ccc(-c2ccc(N)c(Cl)c2)cc1Cl`, the result was inactive; the AC50 is 15.7 µM (active) and 18.6 µM (active).

Consider `O=C1C2(Cl)C3(Cl)C4(Cl)C(Cl)(Cl)C5(Cl)C3(Cl)C1(Cl)C5(Cl)C24Cl` (stereo not given), for which the AC50 is 72.4 µM (active) and 85.4 µM (active). With `NNC(=S)NN`, the outcome was inactive. As to `CCNc1nc(NC(C)(C)C)nc(SC)n1`, the result was inactive. On the same count and under the same terms, the same measure for `CCCCCCCCCl`: “inactive”. `C[C@H]1O[C@@H](O[C@H]2[C@@H](O)C[C@H](O[C@H]3[C@@H](O)C[C@H](O[C@H]4CC[C@@]5(C)[C@H](CC[C@@H]6[C@@H]5CC[C@]5(C)[C@@H](C7=CC(=O)OC7)CC[C@]65O)C4)O[C@@H]3C)O[C@@H]2C)C[C@H](O)[C@@H]1O`: the outcome was inactive. On the same count and under the same terms, the same measure for `CCCCCCCCc1ccc(O)cc1`: “inactive”; for `ClCCBr`: “inactive”. Consider `CC(C)(C)CC(C)(C)c1ccc(O)cc1`, for which the AC50 was 41.9 µM (active) and the result was inactive.

As to `C(=NC1CCCCC1)=NC1CCCCC1`, the AC50 was 16.2 µM (active) and the result was inactive. Take `COc1cc(OC)nc(NC(=O)NS(=O)(=O)c2ncccc2C(=O)N(C)C)n1`: the result was inactive. As for `CC(C)c1cccc(C(C)C)c1O`, the result was inactive. Take `N#CN=C(N)N`: the outcome was inactive. The same measure, in the same setting: the same measure for `COP(=O)(OC)O/C(=C\Cl)c1cc(Cl)c(Cl)cc1Cl`: “inactive”; for `COP(=S)(OC)Oc1c(Cl)cc(C)cc1Cl`: “inactive”; for `Cl/C=C/Cl`: “inactive”.

Consider `O=C1C(Cl)=C(Cl)C(=O)c2ccccc21`, for which the AC50 was 54.1 µM (active) and 67.3 µM (active).

Consider `OCc1ccco1`, for which the outcome was inactive. On the same count and under the same terms, the same measure for `CCCCC(CC)CO[N+](=O)[O-]` (stereo not given): “inactive”.

A word on the AC50: it is the midpoint of the concentration-response curve, whichever way the signal moves.
